The source of these data is PubChem BioAssay (EPA / NIEHS).

SMILES strings stand for the structures. Results filed as inconclusive are left out. Activity calls are given as the source filed them. How the source made its calls, unless noted: active means hit-call score of the fitted dose curve at least 0.9, where 1 is the maximum; inconclusive means response in the unintended direction; inactive means score below 0.9.

Read-out in test [1]: xenobiotic metabolism (CYP1A2), CYP1A2 (gene 1544)
Kind of test: CLD_CYP1A2_24hr: CellzDirect (CLD) Gene Expression Assay for xenobiotic metabolism (CYP1A2) at 24 hours (AID 2283683). In a few lines: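 CYP1A2 mRNA induction measured by quantitative nuclease protection (chemiluminescent) in human primary hepatocytes 24 h after multi-concentration chemical dosing with daily fresh solutions. DMSO (0.2%) baseline; positive-direction fitting; morphology-based cytotoxicity noted.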

Read-out in test [2]: ABC Transporter (ABCB1), ABCB1 (gene 5243)
Kind of test: CLD_ABCB1_24hr: CellzDirect (CLD) Gene Expression Assay for ABC Transporter (ABCB1) at 24 hours (AID 2283684). Summed up: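 ABCB1 mRNA induction versus 0.2% DMSO vehicle was read by qNPA chemiluminescence at 24 h. Cultured human hepatocytes from two donor preparations received daily fresh dosing, and phase-contrast cytotoxicity calls were annotated alongside the data.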

Read-out in test [3]: Broad substrate specificity ATP-binding cassette transporter ABCG2 (Homo sapiens) (UniProt Q9UNQ0)
Kind of test: CLD_ABCG2_24hr: CellzDirect (CLD) Gene Expression Assay for ABC Transporter (ABCG2) at 24 hours (AID 2283685). In a few lines: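 ABCG2 mRNA induction, read as gain of chemiluminescent signal over 0.2% DMSO, was measured by quantitative nuclease protection at 24 h. Cultured human liver hepatocytes were given fresh dosing solutions of test chemicals at several concentrations each day.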

Read-out in test [4]: Cytochrome P450 2C19 (Homo sapiens) (UniProt P33261)
Kind of test: CLD_CYP2C19_24hr: CellzDirect (CLD) Gene Expression Assay for xenobiotic metabolism (CYP2C19) at 24 hours (AID 2283687).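 Further: activity means mRNA induction above DMSO vehicle baseline.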 In a few lines:
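CYP2C19 mRNA was quantified by qNPA chemiluminescence after 24 h of daily dosing of cultured human primary hepatocytes from two donors; vehicle was 0.2% DMSO, and increases over DMSO baseline were fitted.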

Read-out in test [5]: glucuronosyltransferase (UGT1A1), UGT1A1 (gene 54658)
Kind of test: CLD_UGT1A1_24hr: CellzDirect (CLD) Gene Expression Assay for glucuronosyltransferase (UGT1A1) at 24 hours (AID 2283696). In a few lines:
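UGT1A1 transcript induction was measured by quantitative nuclease protection assay (chemiluminescence) in human hepatocyte cultures 24 h after daily fresh dosing, with 0.2% DMSO as vehicle and baseline.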

Read-out in test [6]: xenobiotic metabolism (CYP1A2), CYP1A2 (gene 1544)
Kind of test: CLD_CYP1A2_48hr: CellzDirect (CLD) Gene Expression Assay for xenobiotic metabolism (CYP1A2) at 48 hours (AID 2283703). In a few lines: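 Cytotoxicity was flagged yes/no from morphology, while CYP1A2 transcript induction was detected by qNPA chemiluminescence after a 48-hour exposure. Human primary hepatocyte cultures from separate donors received fresh dosing solutions daily over two days, with 0.2% DMSO as vehicle and baseline.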

Read-out in test [7]: Broad substrate specificity ATP-binding cassette transporter ABCG2 (Homo sapiens) (UniProt Q9UNQ0)
Kind of test: CLD_ABCG2_48hr: CellzDirect (CLD) Gene Expression Assay for ABC Transporter (ABCG2) at 48 hours (AID 2283704).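 On AC50: potency for induction of ABCG2 mRNA above the DMSO baseline.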 In a few lines:
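ABCG2 transcript measured at 48 h by quantitative nuclease protection (chemiluminescent) and fitted for increase relative to 0.2% DMSO. Hepatocyte cultures from separate donors got fresh compound daily over two days; morphology annotated cytotoxicity.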

Read-out in test [8]: Cytochrome P450 2C9 (Homo sapiens) (UniProt P11712)
Briefly: CLD_CYP2C9_24hr: CellzDirect (CLD) Gene Expression Assay for xenobiotic metabolism (CYP2C9) at 24 hours (AID 2283688). In a few lines: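 Induction of CYP2C9 mRNA was quantified by quantitative nuclease protection assay (chemiluminescence), gain of signal versus 0.2% DMSO vehicle, 24 h after dosing. Human primary hepatocytes (two donors) received fresh chemical daily at multiple concentrations; morphology-based cytotoxicity flagged yes/no.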

Read-out in test [9]: Cytochrome P450 3A4 (Homo sapiens) (UniProt P08684)
Kind of test: CLD_CYP3A4_24hr: CellzDirect (CLD) Gene Expression Assay for xenobiotic metabolism (CYP3A4) at 24 hours (AID 2283689). In a few lines: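 CYP3A4 mRNA induction read by quantitative nuclease protection (chemiluminescence) 24 hr after dosing. Cultured human hepatocytes (two donor preparations) treated daily, vehicle 0.2% DMSO; phase-contrast morphology annotates cytotoxicity.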

Read-out in test [10]: HMG-CoA synthase (HMGCS2), HMGCS2 (gene 3158)
Kind of test: CLD_HMGCS2_24hr: CellzDirect (CLD) Gene Expression Assay for HMG-CoA synthase (HMGCS2) at 24 hours (AID 2283691). Summed up:
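qNPA with S1 nuclease digestion and chemiluminescent detection gave HMGCS2 transcript levels, fitted upward against 0.2% DMSO vehicle. Cultured human hepatocytes (two donors) received fresh compound daily and were harvested at 24 h; phase-contrast morphology flagged cytotoxicity.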

Read-out in test [11]: alkyl and aryl transferase (GSTA2), GSTA2 (gene 2939)
Kind of test: CLD_GSTA2_24hr: CellzDirect (CLD) Gene Expression Assay for alkyl and aryl transferase (GSTA2) at 24 hours (AID 2283693). In a few lines:
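GSTA2 transcript levels were quantified by quantitative nuclease protection assay in primary human hepatocytes 24 h after daily dosing with fresh solutions at multiple concentrations; 0.2% DMSO vehicle as baseline, cytotoxicity flagged morphologically.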

Read-out in test [12]: ABC Transporter (ABCB1), ABCB1 (gene 5243)
Briefly: CLD_ABCB1_48hr: CellzDirect (CLD) Gene Expression Assay for ABC Transporter (ABCB1) at 48 hours (AID 2283695). Summed up:
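ABCB1 mRNA was measured by quantitative nuclease protection assay (chemiluminescence) 48 h after dosing. Human hepatocyte cultures from two separate donors received fresh dosing solutions daily for two days, with 0.2% DMSO as vehicle. Positive-direction fit against DMSO.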

Read-out in test [13]: Cytochrome P450 2B6 (Homo sapiens) (UniProt P20813)
Kind of test: CLD_CYP2B6_48hr: CellzDirect (CLD) Gene Expression Assay for xenobiotic metabolism (CYP2B6) at 48 hours (AID 2283699).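 Further: actives raise transcript level above DMSO so potency reflects induction.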 In a few lines:
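CYP2B6 transcript induction, read by quantitative nuclease protection (S1 digestion, chemiluminescent detection) 48 h after dosing, is fitted upward against 0.2% DMSO. Cultured human liver primary cells, two donor preparations, received fresh chemical daily over multiple concentrations.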

Read-out in test [14]: xenobiotic metabolism (CYP1A1), CYP1A1 (gene 1543)
Kind of test: CLD_CYP1A1_48hr: CellzDirect (CLD) Gene Expression Assay for xenobiotic metabolism (CYP1A1) at 48 hours (AID 2283705). In a few lines: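 CYP1A1 transcript measured by quantitative nuclease protection (chemiluminescent) 48 h after two daily treatments of human hepatocyte cultures, versus 0.2% DMSO. Morphology-based cytotoxicity flags accompany data; two donor preparations used.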

Read-out in test [15]: Cytochrome P450 2B6 (Homo sapiens) (UniProt P20813)
Kind of test: CLD_CYP2B6_24hr: CellzDirect (CLD) Gene Expression Assay for xenobiotic metabolism (CYP2B6) at 24 hours (AID 2283686). In a few lines:
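qNPA chemiluminescent measurement of mRNA at 24 hours in human primary hepatocyte cultures from two donor preparations, with daily fresh dosing and 0.2% DMSO vehicle as baseline. Morphology-based cytotoxicity flagged yes/no.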

Read-out in test [16]: Glyceraldehyde-3-phosphate dehydrogenase (Homo sapiens) (UniProt P04406)
Kind of test: CLD_GAPDH_24hr: CellzDirect (CLD) Gene Expression Assay for Baseline Control (Glyceraldehyde 3-phosphate dehydrogenase) at 24 hours (AID 2283692). In a few lines: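 GAPDH baseline-control readout: qNPA chemiluminescent mRNA signal in human primary hepatocytes harvested 24 h after daily dosing, normalised to 0.2% DMSO with positive fitting direction; cytotoxicity annotated by phase-contrast morphology.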

Read-out in test [17]: Cytochrome P450 3A4 (Homo sapiens) (UniProt P08684)
Briefly: CLD_CYP3A4_48hr: CellzDirect (CLD) Gene Expression Assay for xenobiotic metabolism (CYP3A4) at 48 hours (AID 2283698). Summed up: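 CYP3A4 induction read by qNPA chemiluminescence after 48 h, with fresh dosing solutions on consecutive days, in cultured human hepatocytes (two donors). Vehicle 0.2% DMSO as baseline; microscopy-based cytotoxicity annotated yes/no alongside data.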

Read-out in test [18]: sulfotransferase (SULT2A), SULT2A1 (gene 6822)
Briefly: CLD_SULT2A_24hr: CellzDirect (CLD) Gene Expression Assay for sulfotransferase (SULT2A) at 24 hours (AID 2283694).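 On AC50: potency for increased SULT2A1 mRNA level as induction over DMSO baseline.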 In a few lines: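 mRNA is measured by qNPA: probe hybridisation, S1 nuclease digestion, chemiluminescence, in lysates from human primary hepatocytes harvested 24 h after daily dosing. Vehicle was 0.2% DMSO. Phase-contrast microscopy flagged cytotoxicity (yes/no).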

Read-out in test [19]: xenobiotic metabolism (CYP2C9), CYP2C9 (gene 1559)
Kind of test: CLD_CYP2C9_48hr: CellzDirect (CLD) Gene Expression Assay for xenobiotic metabolism (CYP1A2) at 48 hours (AID 2283701; active means hit-call score of the fitted dose curve at least 0.9, where 1 is the maximum; inactive means score below 0.9). In a few lines: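 mRNA level measured by quantitative nuclease protection (S1 digestion, chemiluminescent detection) in lysates of human primary hepatocytes exposed 48 h with daily re-dosing. Induction fitted positively versus 0.2% DMSO; morphology-based cytotoxicity flagged yes/no.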

Chain of Cytochrome P450 2C19 (Homo sapiens) (P33261 whole entry, looked up): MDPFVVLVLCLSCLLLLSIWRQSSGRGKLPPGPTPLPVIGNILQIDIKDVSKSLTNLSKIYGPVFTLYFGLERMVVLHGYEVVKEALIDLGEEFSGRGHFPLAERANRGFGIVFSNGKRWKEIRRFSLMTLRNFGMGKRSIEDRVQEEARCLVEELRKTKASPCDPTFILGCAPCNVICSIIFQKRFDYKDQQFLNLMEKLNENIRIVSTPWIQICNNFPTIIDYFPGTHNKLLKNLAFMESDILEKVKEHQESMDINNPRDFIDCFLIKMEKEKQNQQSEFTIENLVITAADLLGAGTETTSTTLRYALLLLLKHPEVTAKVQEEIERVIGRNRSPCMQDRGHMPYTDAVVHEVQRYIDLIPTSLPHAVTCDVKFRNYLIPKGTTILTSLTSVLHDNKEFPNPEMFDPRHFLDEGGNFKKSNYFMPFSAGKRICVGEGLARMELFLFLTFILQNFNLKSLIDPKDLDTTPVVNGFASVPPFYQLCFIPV
Chain of Cytochrome P450 3A4 (Homo sapiens) (P08684 whole entry, looked up): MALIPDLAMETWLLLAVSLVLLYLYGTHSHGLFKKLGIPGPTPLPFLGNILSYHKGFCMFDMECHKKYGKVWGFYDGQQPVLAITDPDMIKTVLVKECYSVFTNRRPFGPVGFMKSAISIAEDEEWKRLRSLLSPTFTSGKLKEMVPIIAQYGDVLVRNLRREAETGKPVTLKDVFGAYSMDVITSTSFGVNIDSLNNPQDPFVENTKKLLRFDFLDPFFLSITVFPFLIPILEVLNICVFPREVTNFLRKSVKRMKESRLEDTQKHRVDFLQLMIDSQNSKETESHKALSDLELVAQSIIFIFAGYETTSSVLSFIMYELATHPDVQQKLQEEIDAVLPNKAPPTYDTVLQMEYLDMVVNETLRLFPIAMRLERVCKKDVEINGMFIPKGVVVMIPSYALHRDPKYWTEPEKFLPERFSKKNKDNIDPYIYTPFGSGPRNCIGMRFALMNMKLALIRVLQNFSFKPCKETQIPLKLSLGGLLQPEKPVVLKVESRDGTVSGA
Chain of Broad substrate specificity ATP-binding cassette transporter ABCG2 (Homo sapiens) (Q9UNQ0 whole entry, looked up): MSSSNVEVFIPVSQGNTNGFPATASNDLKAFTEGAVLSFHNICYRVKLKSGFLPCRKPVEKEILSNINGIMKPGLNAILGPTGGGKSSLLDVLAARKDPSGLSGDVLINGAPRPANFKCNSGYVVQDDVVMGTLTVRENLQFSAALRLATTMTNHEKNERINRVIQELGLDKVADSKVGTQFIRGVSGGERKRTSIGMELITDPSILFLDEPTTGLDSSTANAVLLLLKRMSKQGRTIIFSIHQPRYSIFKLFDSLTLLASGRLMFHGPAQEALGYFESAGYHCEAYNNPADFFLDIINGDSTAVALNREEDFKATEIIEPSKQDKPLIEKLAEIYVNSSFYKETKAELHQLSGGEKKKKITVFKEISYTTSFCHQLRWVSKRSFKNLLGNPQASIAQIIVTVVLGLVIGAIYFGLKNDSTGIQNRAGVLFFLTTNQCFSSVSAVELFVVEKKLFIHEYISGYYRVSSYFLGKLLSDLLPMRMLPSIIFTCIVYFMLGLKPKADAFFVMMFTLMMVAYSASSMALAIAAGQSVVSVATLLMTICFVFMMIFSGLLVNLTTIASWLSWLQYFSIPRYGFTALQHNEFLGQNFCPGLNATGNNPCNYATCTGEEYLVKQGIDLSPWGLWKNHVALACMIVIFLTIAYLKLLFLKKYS
Chain of Glyceraldehyde-3-phosphate dehydrogenase (Homo sapiens) (P04406 whole entry, looked up): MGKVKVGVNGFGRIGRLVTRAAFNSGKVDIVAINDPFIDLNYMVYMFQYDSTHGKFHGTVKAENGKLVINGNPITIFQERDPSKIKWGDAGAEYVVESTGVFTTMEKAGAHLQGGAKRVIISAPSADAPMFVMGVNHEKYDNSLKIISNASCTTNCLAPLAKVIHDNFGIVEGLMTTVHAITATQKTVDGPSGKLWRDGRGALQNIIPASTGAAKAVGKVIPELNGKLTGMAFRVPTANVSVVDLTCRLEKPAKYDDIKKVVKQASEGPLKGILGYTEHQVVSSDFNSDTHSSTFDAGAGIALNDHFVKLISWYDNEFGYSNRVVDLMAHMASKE

As usually defined, the AC50 is the concentration at which the activity in the assay is half-maximal. As for `CC(C)Oc1cccc(NC(=O)c2ccccc2C(F)(F)F)c1`, the figures for the AC50 in test [1], in test [6] and in [7] were 20 µM (active), 7.17 µM (active) and 0.858 nM (active), respectively. In addition, the molecule was called inactive in [2], in [3], in test [4] and in [5].

Consider `CSC(=O)c1c(C(F)F)nc(C(F)(F)F)c(C(=O)SC)c1CC(C)C`, for which the half-maximal activity concentration (AC50) in test [1] was 5.33 µM (active); in [9], 2.07 µM (active); in test [13], 0.416 µM (active); in test [6] it was 6.64 µM (active); in test [14], 20 µM (active). Also, the outcome in [2], in [4], in test [8], in test [10], in test [11] and in [12] was inactive. Moreover, the molecule was called inactive in test [5] and in [7].

In the case of `CN=C=S`, the call in [1], in [3], in test [15], in test [4], in test [9] and in [10] was inactive. Also, the outcome in [16], in [11], in test [5] and in test [7] was inactive.

In the case of `CCOc1nc(F)cc2nc(S(=O)(=O)Nc3c(Cl)cccc3Cl)nn12`, the call in test [1], in [2], in [10], in [16], in test [12] and in test [5] was inactive. The call in [6] and in test [14] was inactive. Moreover, the AC50 in [9] is 2.93 µM (active); in test [17], 3.13 µM (active).

On to `CC(C)N1C(=O)N(c2ccccc2)CSC1=NC(C)(C)C`, for which the outcome in [1], in test [8], in [18], in test [12], in test [5] and in test [6] was inactive. Further, the outcome in test [7] was inactive. The figures for the AC50 in test [9], in [13] and in test [14] were 20 µM (active), 4.31 µM (active) and 33.6 µM (active), respectively.

Take `COC(=O)c1c(C(F)F)nc(C(F)(F)F)c(C2=NCCS2)c1CC(C)C`: the AC50 in test [1] is 9.96 µM (active); in test [18], 20 µM (active); in test [17], 1.9 µM (active); in [6], 1.66 µM (active). Moreover, the result in test [9], in [12], in test [5] and in test [7] was inactive.

As to `O=C(O)c1c(Cl)ccc2cc(Cl)cnc12`, the outcome in test [1], in [4], in test [9], in [16], in test [5] and in [6] was inactive. Moreover, the AC50 in [19] was 69 nM (active).

Regarding `CS(=O)(=O)c1cc(C(F)(F)F)ccc1C(=O)c1cnoc1C1CC1`, the result in test [1], in test [4], in test [16], in test [11], in test [12] and in test [5] was inactive. Moreover, in test [7], the molecule was classed as inactive. Further, the AC50 in [9] is 9.79 µM (active); in test [13] it was 9.48 µM (active); in test [6] it was 20 µM (active).
